From PubChem BioAssay AID493212 (National Center for Advancing Translational Sciences (NCATS), 2011)
Some of the results follow. Results filed as inconclusive are left out. Active and inactive are the calls of the source. Calls follow the shape of the dose curve; as a rule, active = well fitted inhibition curve with a large enough effect; inconclusive = small, poorly fitted or top-dose-only effect; inactive = no such curve, though single readings can be large or run the other way.

What follows are molecules tested against Lysine-specific demethylase 4E (Homo sapiens) (UniProt B2RXH2) (assay: Inhibitors of Human Jumonji Domain Containing 2E (JMJD2E): 8HQs - Round 1). Conditions: FDH-coupled NADH fluorescence (FDH is formaldehyde dehydrogenase).
Lysine-specific demethylase 4E (Homo sapiens), sequence (B2RXH2 1-337 limits assumed): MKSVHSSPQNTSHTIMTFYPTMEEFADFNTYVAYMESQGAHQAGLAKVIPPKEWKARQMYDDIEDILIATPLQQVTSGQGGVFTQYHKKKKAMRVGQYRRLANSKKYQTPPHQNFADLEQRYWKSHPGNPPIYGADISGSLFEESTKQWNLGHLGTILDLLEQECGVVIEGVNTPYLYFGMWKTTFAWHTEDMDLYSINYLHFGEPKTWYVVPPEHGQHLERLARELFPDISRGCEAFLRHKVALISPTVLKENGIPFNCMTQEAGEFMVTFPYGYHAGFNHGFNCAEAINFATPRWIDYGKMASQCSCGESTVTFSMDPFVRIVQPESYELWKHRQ
Text: The fine interplay among methylation states of several lysine residues on the tails of histone proteins is a major determinant of the transcriptional state of the associated DNA coding regions and is commonly referred to as the histone code. Histone lysine demethylases catalyze the removal of methyl groups from methylated lysine sidechains on histones H3 and H4, thus antagonizing the reactions catalyzed by histone lysine methyltransferases. […] In search for novel inhibitors of JMJD2E demethylase, a member of the largest set of histone demethylases belonging to the Fe(II) and 2-oxoglutarate oxygenase (2OG) superfamily, we performed a quantitative high-throughput screen (Inglese 2006) by using an assay which utilizes a trimethylated peptide substrate corresponding to a fragment of histone H3 (sequence ARKme3STGGK) with detection of the formaldehyde co-product in real time by a formaldehyde dehydrogenase (FDH) coupled reaction. FDH catalyzes oxidation of formaldehyde to formic acid with the concomitant reduction of the non-fluorescent beta-nicotinamide adenine dinucleotide hydrate (NAD+) cofactor to the fluorescent NADH co-product. This assay is a following of SAR around 8-hydroxyquinoline-based inhibitors of JMJD2E. References: Inglese, J., Auld, D., Jadhav, A., Johnson, R., Simeonov, A., Yasgar, A., Zheng, W. and Austin, C. Proc Natl Acad Sci USA 2006, 103, 11473-11478. N. R. Rose, S. S. Ng, J. Mecinovic, B. M. Lienard, S. H. Bello, Z. Sun, M. A. McDonough, U. Oppermann and C. J. Schofield, J Med Chem, 2008, 51, 7053-7056. Sakurai, M., Rose, N., Schultz, L., Quinn, A., Jadhav, A., Ng, S., Oppermann, U., Schofield, C.J. and Simeonov, A. Mol BioSystems 2009, in press. S. Michael, D. Auld, C. Klumpp, A. Jadhav, W. Zheng, N. Thorne, C. Austin, J. Inglese and A. Simeonov, Assay Drug Dev Technol, 2008, 6, 637-657. Assay Provider: Structural Genomics Consortium [SGC] Screening Center PI: Austin, C.P. Screening Center: NIH Chemical Genomics Center [NCGC]
Reagents and Controls: Ferrous ammonium sulfate, (+)-sodium L-ascorbate, beta-nicotinamide adenine dinucleotide hydrate (NAD+), Tween-20, formaldehyde dehydrogenase from P. putida (FDH), and disodium 2-oxoglutarate were from Sigma (St. Louis, MO). Black solid-bottom 384-well or 1,536-well assay plates were from Greiner Bio-One (Monroe, NC). Enzyme was supplied by Prof. Udo Oppermann, SGC-Oxford. The catalytic domain of human JMJD2E (residues 1-337) was produced as an N-terminally His6-tagged protein in E. coli, and purified by Ni-affinity chromatography and size-exclusion chromatography, and stored in HEPES 50 mM/ NaCl 500 mM pH 7.5, as reported in Rose 2008. The trimethylated histone peptide substrate ARK(me3)STGGK was synthesized and HPLC-purified by the Tufts University Core Facility (Boston, MA). Substrate solution (Sakurai 2009) contained 50 uM ARK(me3)STGGK, 0.00025 U/uL FDH, 50 uM 2-oxoglutarate, 250 uM NAD+, 1 mM ascorbate, and 10 uM ferrous ammonium sulfate. Controls and plate map: Buffer (150 mM HEPES pH 7.5 containing 0.01% Tween-20) in columns 3 and 4 as negative control (no enzyme) and 100 nM JMJD2E final concentration in columns 1,2, and 5-48. […] The plate was transferred to ViewLux imager where an initial reading using standard UV optics (Ex 340 nm, Em 450 nm) was obtained. The plate was then removed from the reader, incubated for 30 minutes at room temperature, and returned to the reader for a second fluorescence reading. […]

Potency, active:
CC(=O)NC(c1cccs1)c1cc(Cl)c2cccnc2c1O (stereo not given) 12.9 µM
Oc1cccc2cc(-c3ccncc3)cnc12 18.2 µM
Nc1ccc(Nc2cc(O)c3ncccc3c2)cc1 32.4 µM
Oc1c(CN2CCCC2)cc(COCc2ccccc2)c2cccnc12 5.01 µM
Oc1ccc(/C=C/c2c(F)cccc2F)c2cccnc12 8.91 µM
